Screening data (PubChem BioAssay)
Many of the other results were omitted from the sample, so hits are more common in it than they were.
Lassa entry inh – inhibitors of Lassa virus binding or cell entry | Lassa virus pseudotype entry inhibition, cell reporter | Potency, µM (top dose mostly 37.9 µM), actives largely listed as inhibitors | hit rate 1.2% among 300,000; calls by dose curve; tested in HEK293 cells; note: nearly all actives have a fitted effect of over 50% in size
CHX counter – counter-screen hit for Shiga toxin inhibitors, cycloheximide | cell reporter, cycloheximide protein synthesis inhibition counterscreen | max response, % | hit rate 12% among 300,000 | AID 2314; in the data active = max response mostly above about 13%, no sharp cut-off; inactive = mostly below about 14%; note: read at 38.3 µM for the half of the compounds with a filed dose
AMA1-RON2 inh – disrupts binding of P. falciparum AMA1 to RON2; Potency, µM (highest dose often 58.2 µM), hits mostly inhibitors; AlphaScreen AMA1-biotinylated RON2 peptide binding; AID 720542; hit rate 0.2% among 360,000; active = well fitted inhibition curve with a large enough effect; inconclusive = small, poorly fitted or top-dose-only effect; inactive = no such curve, though single readings can be large or run the other way; note: nearly all actives have a fitted effect of over 45% in size
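AMA1 (3D7) with his tag at 25 nM final met compounds first, then biotinylated RON2 peptide at 25 nM; detection used donor plus acceptor beads, 10 µg/mL apiece, read by AlphaScreen after 30 min at room temperature.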
Marburg entry inh – inhibitors of Marburg virus binding or cell entry | Marburg virus pseudotyped entry inhibition, cell reporter | Potency, µM (doses to about 37.8 µM), actives largely listed as inhibitors | hit rate 1.8% among 300,000; calls by dose curve; tested in HEK293 cells
Shiga toxin inh – Shiga toxin inhibition; Vero cells, Shiga toxin protein synthesis inhibition reporter; inhibition, % at 38.7 µM; hit rate 9.2% among 290,000; AID 2315; in the data active = inhibition mostly above about 28%, no sharp cut-off; inactive = mostly below about 43%
Each line names hits and unclear results; the compound was inactive in the other large screens; ! = not confirmed by another sample.

CCN1C(=O)/C(=C/c2ccc(C)o2)N(C)C1=S	CHX counter 16, AMA1-RON2 inh inconclusive
CC(=O)c1ccc(NC(=O)C2CC(=O)N(C(C)C)C2)cc1 (centres undefined)	none
CC(C)(C)c1ccc(C(=O)NNC(=S)NC(=O)c2cccnc2)cc1	Lassa entry inh inconclusive, CHX counter 24, Marburg entry inh inconclusive, Shiga toxin inh 53
c1ccc(Nc2cccc(Nc3ccccc3)c2)cc1	Lassa entry inh inconclusive, CHX counter 44.2, AMA1-RON2 inh inconclusive, Marburg entry inh inconclusive, Shiga toxin inh 78.1
O=C(O)Cc1sc(Nc2ccc(F)cc2)nc1-c1cccs1	Lassa entry inh inconclusive, CHX counter 30, Marburg entry inh inconclusive, Shiga toxin inh 60
Cc1ccc(NC(=O)C(=O)N2CCCC2)cc1Cl	Lassa entry inh inconclusive, CHX counter 39, Shiga toxin inh 116
COc1ccc(NC(=O)c2csc3c2CCCC3)cc1	Lassa entry inh inconclusive, CHX counter 51, Shiga toxin inh 72
CCCCNC(=O)c1nn(-c2ccc(C)cc2)c(=O)c2c1c1ccccc1n2C	none (no result: CHX counter, AMA1-RON2 inh, Shiga toxin inh)
CC(NC(=O)c1cc(COc2ccccc2)on1)c1nccs1 (centres undefined)	Lassa entry inh inconclusive, CHX counter 28, Marburg entry inh inconclusive, Shiga toxin inh 75
Cc1c(NC2=C(Cl)C(=O)N(c3ccccc3)C2=O)c(=O)n(-c2ccccc2)n1C	Lassa entry inh inconclusive
Cn1c(=O)c2c(nc(NC[C@@H](O)CO)n2CCc2ccccc2)n(C)c1=O	none (no result: Lassa entry inh, CHX counter, AMA1-RON2 inh, Shiga toxin inh)
Cc1cc(C)cc(-c2cc3c(c(-c4c(O)c(-c5cc(C)cc(C)c5)cc5c4CCCC5)c2O)CCCC3)c1	none (no result: Lassa entry inh, CHX counter, AMA1-RON2 inh, Shiga toxin inh)
O=C(CCc1nnc2n(Cc3ccccc3)c(=O)c3ccccc3n12)NCCN1CCOCC1	none (no result: Lassa entry inh, Marburg entry inh)
CC1CN(S(=O)(=O)c2cccc(C(=O)Nc3ccc4c(c3)CCC4)c2)CC(C)O1 (centres undefined)	Lassa entry inh inconclusive, Marburg entry inh 11.2µM
O=C(c1cnn2c1NC(c1ccc(Br)cc1)CC2C(F)(F)F)N1CCN(C23CC4CC(CC(C4)C2)C3)CC1 (centres undefined)	Marburg entry inh 16µM
CCOC(=O)c1ccc(NC(=O)c2c(-c3c(F)cccc3Cl)noc2C)cc1	Lassa entry inh inconclusive (no result: CHX counter, AMA1-RON2 inh, Shiga toxin inh)
C=CCN=C1S/C(=C\c2ccc(Cl)cc2)C(=O)N1CC=C	Shiga toxin inh 49
COc1ccccc1C1NC=C([N+](=O)[O-])C=C1[N+](=O)[O-] (centres undefined)	Marburg entry inh inconclusive
COc1cccc(Cn2cc(C(=O)NCCN(C)C)nn2)c1	none (no result: Lassa entry inh, Marburg entry inh)
CC(C)N(c1ccccc1)c1ccc(NC(=O)CCl)cc1	none (no result: Lassa entry inh, Marburg entry inh)
Cc1ccc(C(=O)/C=C/Nc2cccc([N+](=O)[O-])c2)o1	Lassa entry inh inconclusive, CHX counter 64, Marburg entry inh inconclusive, Shiga toxin inh 63
O=C(Nc1ccc(S(=O)(=O)N2CCCC2)cc1)c1ccc2c(=O)n3c(nc2c1)CCCCC3	Marburg entry inh 2.5µM
O=C(NNC(=S)Nc1ccccc1Cl)c1ccccc1Br	Lassa entry inh inconclusive, CHX counter 49, Shiga toxin inh 74
O=C(Nc1ccccc1F)c1coc(=O)c(Br)c1	CHX counter 51, Shiga toxin inh active
Cc1cc(C)cc(NC(=O)c2ccc([N+](=O)[O-])o2)c1	Lassa entry inh inconclusive, CHX counter 34, Marburg entry inh inconclusive, Shiga toxin inh 35
CC(C)(C)c1ccc(C(O)CCCN2CCC(C(O)(c3ccccc3)c3ccccc3)CC2)cc1 (centres undefined)	Lassa entry inh 2.9µM!, Marburg entry inh 2.2µM!
O=C(Nc1cccc(C(=O)Nc2cccc(Br)c2)c1)c1ccccc1	none (no result: Lassa entry inh, Marburg entry inh)
CC1CCc2c(sc3ncnc(SC(C)C(=O)NCC4CCCO4)c23)C1 (centres undefined)	Lassa entry inh inconclusive (no result: CHX counter, Shiga toxin inh)
COc1ccc(OCCNC(=O)c2ccc3nc(C)c(N(C)C(=O)CCc4ccccc4)n3c2)cc1	none (no result: Lassa entry inh, CHX counter, Marburg entry inh, Shiga toxin inh)
CSc1nnc(NC(=O)c2nc(S(=O)(=O)Cc3ccccc3)ncc2Cl)s1	Lassa entry inh inconclusive, CHX counter 53.8, Marburg entry inh inconclusive, Shiga toxin inh 68.0
Cc1cc2nnc(SCC(=O)Nc3cc(S(=O)(=O)N4CCOCC4)ccc3Cl)n2c2ccccc12	Marburg entry inh 7.9µM
COCCNC(=O)CN1CCC(NC(=O)c2ccco2)CC1	CHX counter 22
CCc1ccc(NC(=O)C2CCN(C(=O)N3CC(CC)Oc4ccccc43)CC2)cc1 (centres undefined)	none (no result: CHX counter, AMA1-RON2 inh, Marburg entry inh, Shiga toxin inh)
O=C(Nc1cccc(S(=O)(=O)N2CCCC2)c1)c1ccc2ccccc2n1	Lassa entry inh inconclusive, Marburg entry inh inconclusive
CSc1ccccc1COC(=O)Nc1ccccc1C	CHX counter 29, Marburg entry inh inconclusive
COC(=O)NC(c1cccc(C)c1)C(C(C)=O)C(=O)OC (centres undefined)	none (no result: Lassa entry inh, CHX counter, AMA1-RON2 inh, Shiga toxin inh)
O=C1C2CCCN2C(c2ccccc2)N1c1ccc(F)cc1 (centres undefined)	none (no result: Lassa entry inh)
C#CCn1c(S(=O)(=O)Cc2ccc(OC)cc2)nc(-c2ccccc2)c1-c1ccccc1	Lassa entry inh inconclusive, Marburg entry inh 4.1µM
CCOC(=O)c1sc(NC(C)=O)nc1C	Marburg entry inh inconclusive
CC[C@H](NC(=O)[C@H](CCCN=C(N)N)NC(=O)[C@H](Cc1c[nH]c2ccccc12)NC(=O)[C@@H](N)CS)C(=O)N[C@@H](CCCN=C(N)N)C(=O)N[C@@H](Cc1ccc(O)cc1)C(N)=O	none (no result: Lassa entry inh, AMA1-RON2 inh, Marburg entry inh)
O=C(Nc1c(Cl)ccc2nsnc12)c1ccc([N+](=O)[O-])o1	CHX counter 41, Shiga toxin inh 51 (no result: Lassa entry inh, Marburg entry inh)
Cc1c(NS(=O)(=O)c2cc(C(=O)NCc3ccco3)cc(Cl)c2Cl)c(=O)n(-c2ccccc2)n1C	none (no result: CHX counter, Shiga toxin inh)
CC(NC(=O)C(=O)c1cn(CC(=O)N2CCOCC2)c2ccccc12)c1ccccc1 (centres undefined)	none (no result: Lassa entry inh, Marburg entry inh)
O=C(Oc1ccc(C(=S)N2CCC(O)CC2)cc1)c1ccc(Cl)cc1	CHX counter 37
CCOC(=O)c1c(C)[nH]c(N=Nc2cccc(OC)c2)c1C	CHX counter 58, AMA1-RON2 inh inconclusive, Marburg entry inh inconclusive, Shiga toxin inh 154 (no result: Lassa entry inh)
CC(C)Cc1nnc(NC(=O)c2ccncc2)s1	none
CC1(C(=O)NS(=O)(=O)c2ccc(Cl)cc2)CCN1C(=O)c1ccc(C2CCCCC2)cc1 (centres undefined)	none (no result: Lassa entry inh, CHX counter, Marburg entry inh, Shiga toxin inh)
Clc1cccc(/C=N/Nc2nnc(Cl)c3ccccc23)c1	Shiga toxin inh 62
COCCCN=C1NN=C(c2cc(C)n(Cc3ccco3)c2C)CS1	Lassa entry inh inconclusive, CHX counter 40, Marburg entry inh 16µM, Shiga toxin inh 127
CCOc1ncccc1C(=O)Nc1cc(S(=O)(=O)N2CCCCC2)ccc1C	none (no result: Lassa entry inh, CHX counter, Marburg entry inh, Shiga toxin inh)
COC(=O)Nc1ccc(Oc2ccccc2)cc1	CHX counter 9.6
O=[N+]([O-])c1ccc(N/N=C/c2cccc(O)c2O)c(S(=O)(=O)N2CCOCC2)c1	none (no result: Lassa entry inh, Marburg entry inh)
O=C(CN1CCN(S(=O)(=O)c2ccc(Cl)c(Cl)c2)CC1)N1CCCC1	none (no result: CHX counter, Shiga toxin inh)
CCOC(=O)c1c(C)[nH]c(N=Nc2cccc(C)c2)c1C	CHX counter 64, AMA1-RON2 inh inconclusive, Marburg entry inh inconclusive, Shiga toxin inh 130
NNC(=O)c1cc(O)c(O)c(O)c1	Marburg entry inh inconclusive
COc1cccc(NC(=O)c2csc3c2CCCC3)c1	CHX counter 40, Marburg entry inh inconclusive, Shiga toxin inh 104
CCCCC(=O)N1CCN(c2nc3ccc(F)cc3s2)CC1	Shiga toxin inh 35 (no result: Lassa entry inh, Marburg entry inh)
Nc1cc(=O)[nH]c(SCc2ccc(Cl)cc2)n1	none
COc1ccc(CC(=O)OCC(=O)Nc2ncc(Cl)c(C)c2Cl)cc1	Lassa entry inh inconclusive (no result: CHX counter, Shiga toxin inh)
O=C(N/N=C/c1cc(Br)ccc1OC(=O)c1ccc(Br)cc1)c1ccncc1	Lassa entry inh 5.6µM, Marburg entry inh 1µM
O=C(Nc1ccc([N+](=O)[O-])cn1)c1ccc(Br)o1	CHX counter 18, Marburg entry inh inconclusive
CCOc1cc(Br)c(CN2C(=O)NC3(CCCCCC3)C2=O)cc1OCC	Marburg entry inh 11.2µM (no result: Lassa entry inh)
CCOc1ccc(/C(O)=C2/C(=O)C(=O)N(CCN(CC)CC)C2c2cccs2)cc1 (centres undefined)	CHX counter 43, Shiga toxin inh 51 (no result: Lassa entry inh, Marburg entry inh)
CC(=O)N1CCC2(CC1)OC(=O)C(C)=C2C(=O)NCc1cccc(Cl)c1	none (no result: CHX counter, AMA1-RON2 inh, Marburg entry inh, Shiga toxin inh)
